# Sampled rows, rich in hits. Any-hit rate of the full collection: about 19%.
# HT1080NT lethal: kills 2HG-producing HT-1080-NT fibrosarcoma cells. HT-1080-NT fibrosarcoma viability, CellTiter-Glo ATP luminescence, 48 h. Potency, µM (doses to about 46.1 µM), hits mostly cytotoxic. 360,000 tested, 1.6% active;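 further: NT is the 2HG producing partner of a matched IDH1 knockdown line; nearly all actives have a fitted effect of over 55% in size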
#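 A 48-hour cytotoxicity screen used HT-1080-NT cells plated 2 hours before compound delivery. ATP-based CellTiter-Glo luminescence measured viability, normalized to DMSO and no-cell controls.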
# HT1080 IDH1KD tx: toxicity to HT-1080 IDH1 knockdown cells (counter line) | HT-1080 IDH1 knockdown viability, ATP luminescence, 48 h | 360,000 tested, 2% active | Potency, µM (highest dose often 46.1 µM), actives largely listed as cytotoxic
#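 Viability of IDH1-knockdown HT-1080 fibrosarcoma cells was assessed by CellTiter-Glo after 48 h at 37 °C with titrated compound; concentration-effect curves were classified by fit quality and response size.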
# KB-3-1 cytotox: KB-3-1 parental cell cytotoxicity; KB-3-1 viability, CellTiter-Glo ATP luminescence, 72 h; Potency, µM (doses to about 46.1 µM), hits mostly cytotoxic; 400,000 tested, 1.4% active; further: nearly all actives have a fitted effect of over 60% in size
#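 Multi-concentration cytotoxicity screen in KB-3-1 cells grown in DMEM lacking phenol red with 10% FBS. After 72 h at 37 °C with compound, ATP-dependent luminescence was recorded.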
# TDP1 cell CPT: growth inhibition of DT40 Tdp1-/-;hTDP1 cells with camptothecin (screen for TDP1 inhibitors) | Potency, µM (titrated, usually from 46.2 µM), usual class: inhibitors | 420,000 tested, 12% active | chicken DT40 Tdp1-/-;hTDP1 cells + 20 nM CPT, ATP luminescence, 48 h; further: nearly all actives have a fitted effect of over 55% in size
#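 Chicken DT40 Tdp1-/- cells stably complemented with human TDP1 were seeded at 400 cells/well in medium containing 20 nM camptothecin, exposed to pin-transferred compounds, and grown at 37 °C for at least 48 hr. Viability was read as ATP luminescence.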
# DT40 TDP1 no CPT: qHTS for Inhibitors of human tyrosyl-DNA phosphodiesterase 1 (TDP1): qHTS in cells in absence of CPT; Potency, µM (highest dose often 46.2 µM), most hits filed as inhibitors; DT40 Tdp1-/- hTDP1 cells, no CPT, ATP luminescence, 48 h; 420,000 tested, 15% active; further: nearly all actives have a fitted effect of over 55% in size
#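 Chicken DT40 Tdp1-/- cells stably complemented with human TDP1 were seeded at 400 cells/well with DMSO in place of 20 nM camptothecin. After compound pinning, cells grew at least 48 hr at 37 °C; viability read by CellTiter-Glo luminescence.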
# KB-V1 MDR tox: kills drug-selected multidrug resistant KB-V1 cells | KB-V1 MDR cells viability, CellTiter-Glo, 72 h | Potency, µM (top dose mostly 46.1 µM), actives largely listed as cytotoxic | 400,000 tested, 3.4% active; further: nearly all actives have a fitted effect of over 60% in size
#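 KB-V1 MDR subline cells in DMEM (phenol-red free, 10% FBS) exposed to compounds in qHTS concentration series for 72 h at 37 degrees C. Viability read by CellTiter-Glo luminescence; concentration-effect curves fitted after normalization and correction.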
# A number is an active result; – = inactive; ? = inconclusive; · = not tested or not shown; ! = a repeat was not active; [ ] = dose if it differs, or a comment. The call rests on the fitted dose curve; in most records, active means well fitted curve in the direction sought with a large enough effect; inconclusive means small, poorly fitted or top-dose-only effect, or another doubt; inactive means no such curve, though single readings can be large; an effect the other way counts as inactive or inconclusive.
SMILES,HT1080NT lethal,HT1080 IDH1KD tx,KB-3-1 cytotox,TDP1 cell CPT,DT40 TDP1 no CPT,KB-V1 MDR tox
O=C(CN1C(=O)NC2(CCCCC2)C1=O)N1CCN(S(=O)(=O)c2cccc([N+](=O)[O-])c2)CC1,–,–,·,–,–,·
Cc1ccc(-c2c(C#N)c(N)n3c(nc4ccccc43)c2C#N)cc1,?,?,13µM,21µM,16µM,?
Cc1ccc(C)c(CSc2ccc3nnc(-c4ccccn4)n3n2)c1,–,–,–,?,?,?
COc1ccc(-c2cn3c(C)c(C(=O)NC(C)(C)C)sc3n2)cc1,–,–,–,?,?,–
O=c1cc(-c2cccnc2)oc2c1ccc1ccccc12,–,–,–,?,23µM,?
Cc1ccccc1NC(=O)OCc1ccccc1,–,–,–,–,–,–
c1ccc(C2Nc3cccc4cccc(c34)N2)cc1,–,–,–,18µM,–,–
c1ccc(OCCN2C3=NCCN3c3ccccc32)cc1,–,–,–,–,?,–
CCOC(=O)c1c(C)[nH]c(C(=O)COC(=O)CCC2CCCC2)c1C,–,–,–,–,?,?
COc1c(O)cc(O)cc1O,·,·,·,–,–,·
O=S(=O)(c1ccc(-c2n[nH]c(=S)o2)cc1)N1CCCC1,–,–,–,–,–,–
CC(=O)NC1=NN(C(C)=O)C(C)(c2ccc3ccccc3c2)S1 (stereo unspecified),–,–,–,–,?,–
O=C(NCC1CCCO1)c1cc2nc(-c3ccco3)cc(C(F)(F)Cl)n2n1 (stereo unspecified),–,–,–,–,–,–
Cc1ccc(C(=O)NCCc2nnc3n2CCN(C(=O)c2ccnc(Cl)c2)CC3)cc1,·,·,·,–,–,·
O=C(Nc1cccc(F)c1)C1CCN(C(=O)c2ccc(Br)cc2)CC1,–,–,–,?,?,?
CC(C)c1ccccc1OCC(=O)Nc1ccccc1C(=O)N1CCOCC1,–,–,–,16µM,16µM,?
CN(Cc1cccc2ncccc12)C(=O)c1cnn(-c2ncc3c(n2)-c2ccccc2CC3)c1C1CC1,·,·,·,?,16.4µM,·
COC[C@@H]1CCCN1c1ccc2c(c1)O[C@H](COCc1ccccc1)CN([C@@H](C)c1ccccc1)S2(=O)=O,–,–,–,2.6µM,3.7µM,–
O=C(c1ccncc1)N1N=C(C2CCCCC2)CC1(O)C(F)(F)F (stereo unspecified),–,–,–,2.9µM,4.6µM,–
Fc1ccc(N2CCN(c3nc(CN4CCOCC4)nc4scc(-c5ccccc5)c34)CC2)cc1,–,?,–,23µM,15µM,–
CC(=O)N1N=C(c2ccccc2)CC1c1cn(Cc2ccccc2)c2ccccc12 (stereo unspecified),?,?,?,18.4µM,?,14.6µM
COc1ccc(/C=N/N2C(=N)SCC2=O)cc1,–,–,7.31µM,–,–,2.59µM
Cc1cc(C)nc(SCc2nnc(SCC(=O)Nc3nc(-c4ccccc4)cs3)n2C)n1,–,–,–,?,25.9µM,–
CCC1CN(C(=O)Nc2cccc3c2CCCC3)c2cc(Cl)ccc2O1 (stereo unspecified),·,·,·,?,21µM,·
CCN(CC(=O)Nc1ccc(OC)cc1)C(=O)c1ccc2c(c1)NC(=O)C(C)S2 (stereo unspecified),–,–,–,–,–,?
SMILES,HT1080NT lethal,HT1080 IDH1KD tx,KB-3-1 cytotox,TDP1 cell CPT,DT40 TDP1 no CPT,KB-V1 MDR tox
CCCCN1C[C@H](C)[C@@H](CC(=O)NCc2ccccc2)C1=O,–,–,–,–,–,?
O=C(c1cccc(Cl)c1)N1CCC(c2nc3ccccc3[nH]2)CC1,–,–,?,–,?,–
O=C1/C(=C\c2ccc(O)cc2)SC(=S)N1Cc1ccccc1,?,23.1µM,–,?,?,–
Cc1ccccc1Oc1nnc(-c2cccs2)c2ccccc12,–,–,–,?,?,–
Cc1cccn2c(=O)c(C(=O)NCCCN3CC(C)CC(C)C3)c(O)nc12 (stereo unspecified),–,–,–,–,–,–
Cc1cnc(C=NNC(N)=S)c2cccc(N)c12,–,?,–,3.3µM,3.7µM,7.3µM
CCn1c(N2CCN(C(=S)NCCc3ccccc3)CC2)nc2ccccc21,–,–,–,?,26µM,?
Cc1cccc(CNC(=O)c2cnn(-c3nccc(-c4cccs4)n3)c2C(C)C)n1,·,·,·,–[9.04 µM],?,·
CC(NC(=S)NCc1ccc(F)cc1)C12CC3CC(CC(C3)C1)C2 (stereo unspecified),?,?,–,?,15µM,?
COc1ccc(C(C[N+](=O)[O-])c2c(-c3ccccc3)cc3ccccn23)cc1 (stereo unspecified),–,–,?,23µM,18µM,?
COc1ccc(NC(=O)c2cc(C(C)=O)n3ccccc23)cc1,·,·,–,–,?,–
O=C(Nc1ccccc1)Nc1nnc(-c2ccncc2)s1,·,·,18µM,·,·,?
OCc1ccc(-c2nn(Cc3ccccc3)c3ccccc23)o1,–,–,–,11µM!,18µM!,?
C/C=C/c1cccc(-c2nc(C(=O)N3CCN(C)CC3)cc3c2[C@@H](CCO)N(C(=O)NC(C)C)C3)c1,–,–,–,–,–,–
COc1ccc(CNc2nc3c(-c4ccccc4)nnn3c3ccccc23)cc1,·,·,–,?,?,–
O=C(Nc1cccc(S(=O)(=O)N2CCCCC2)c1)C1CCCN1S(=O)(=O)c1ccccc1F (stereo unspecified),–,–,·,?,?,·
Cc1ccccc1OCCn1c(=N)n(C(C)C)c2ccccc21,·,·,·,8.2µM,6.5µM,·
COc1cccc(NC(=O)CN(C)C(=O)c2cc(S(=O)(=O)N3CCCCCC3)ccc2OC)c1,–,–,–,–,–,–
COc1ccc(C(=O)N2CCN(Cc3ccc4c(c3)OCO4)CC2)cc1OC,–,?,–,–,?,–
COc1ccccc1NC(=S)NNC(=S)Nc1ccc(OC(F)F)cc1,–,?,–,?,21µM,–
COCCOc1cc(-n2ccnc2SC)c(Cl)cc1Cl,–,–,–,?,?,?
CCc1nc2ccc(C(=O)N3CCN(c4cc(C)ccc4C)CC3)cc2nc1CC,–,–,?,?,?,–
CCOc1ccc(C(=O)Nc2cc3c(cc2N2CCCC2)n(CC)c(=O)n3CC)cc1OCC,–,–,–,?,?,–
CC(=O)c1cccc(NC(=O)Cc2ccc(NC(=O)N3CCCCc4ccccc43)cc2)c1,·,·,–,?,16.4µM,–
COc1ccccc1N1CCN(CCCn2c(=S)[nH]c3ccccc3c2=O)CC1,–,–,–,13µM,9.2µM,–
